High-throughput results as filed in PubChem BioAssay.
Htt clearance – clearance of mutant huntingtin inclusions, primary screen, imaging, HeLa Exon1htt(103Q)mCFP, confocal imaging; inhibition, % at 1.5 µM; 47,000 compounds, 0.42% hits; aggregate imaging; zero = plate's median compound well;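 active = inhibition of aggregate fluorescence above about 70%, also judged a hit by eye on the cell image, limit read from the data, passing the limit was not always enough; inconclusive = no rule stated for this call; inactive = not judged a hit on image review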;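 note: cells exposed to compound for three days before fixation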
MKP-1 inh – MKP-1 phosphatase inhibitors, primary screen, biochemical, in vitro; Dual specificity protein phosphatase 1 (Homo sapiens), P28562; recombinant MKP-1, OMFP hydrolysis fluorescence; inhibition, %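 (compounds tested at a single concentration somewhere between 10 and 100 µM)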; 65,000 compounds, 0.15% hits; AID 374, 2006;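 active = inhibition above about 50%, limit read from the data; inconclusive = inhibition over screen mean plus 3 SD, below that limit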;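 note: 0% = DMSO max control wells and 100% = wells with enzyme stopped by NaOH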
Cdc25B inh – inhibitors of Cdc25B phosphatase catalytic domain, primary screen, biochemical, OMFP fluorescence; M-phase inducer phosphatase 2 (Homo sapiens), P30305; recombinant Cdc25B, OMFP fluorescence Ex485/Em525; inhibition, %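 (compounds tested at 10 µM final in the well)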; 65,000 compounds, 0.1% hits; in the data active = inhibition above about 50%
Target sequence (P30305 whole entry, looked up, the tested form may be a part): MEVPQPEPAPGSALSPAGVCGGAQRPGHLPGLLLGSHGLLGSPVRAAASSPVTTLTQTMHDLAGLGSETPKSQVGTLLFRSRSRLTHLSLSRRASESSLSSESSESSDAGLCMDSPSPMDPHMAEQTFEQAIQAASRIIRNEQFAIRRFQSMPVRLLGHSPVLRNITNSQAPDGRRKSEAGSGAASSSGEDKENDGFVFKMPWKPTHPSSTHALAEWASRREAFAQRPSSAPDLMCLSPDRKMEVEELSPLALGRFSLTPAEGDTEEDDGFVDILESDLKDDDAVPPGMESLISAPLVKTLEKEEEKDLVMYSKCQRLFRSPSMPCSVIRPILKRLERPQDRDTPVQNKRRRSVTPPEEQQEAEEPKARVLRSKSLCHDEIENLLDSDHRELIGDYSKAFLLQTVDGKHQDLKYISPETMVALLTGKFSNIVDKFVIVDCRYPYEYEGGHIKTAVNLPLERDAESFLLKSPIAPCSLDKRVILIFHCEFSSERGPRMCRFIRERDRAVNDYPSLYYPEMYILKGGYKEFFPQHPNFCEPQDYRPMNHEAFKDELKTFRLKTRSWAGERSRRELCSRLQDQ
Jurkat viability – cytotoxicity toward Jurkat T cells, primary screen, cytotoxicity control, cell-based, Jurkat E6.1, 60K MLSMR library | Jurkat E6.1 viability, ATP luminescence, 48 h | inhibition, % at 4 µM | 56,000 compounds, 1.2% hits | AID 463, 2006;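 active = inhibition above the mean inhibition of all tested compounds plus 3 SD, cut at about 28% in these data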
SK-BR-3 tox 24h – SK-BR-3 proliferation inhibitors, primary screen, cell-based, human, 24 h; viability, % at 10 µM; 41,000 compounds, 0.47% hits; AID 847, 2007; SK-BR-3 viability, CellTiter-Glo ATP luminescence; stronger effect = lower value;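 active = viability at or below the median of all test compounds minus 3 SD, in both replicates if run twice, cut at about 45% in these data; inconclusive = duplicate replicates that disagree with each other; inactive = viability above that cutoff in every replicate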;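 note: 100% = median untreated cell wells and 0% = median positive control drug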
Starred values were filed as active, the others as inactive; i = inactive; ? = inconclusive; / = no result given. This is a sample that favours compounds with a hit; in the whole collection about 1.6% have one here.

SMILES | Htt clearance | MKP-1 inh | Cdc25B inh | Jurkat viability | SK-BR-3 tox 24h
Cn1c(-c2ccccc2)cc2c3no[n+]([O-])c3ccc21 | i | 9.8 | 3.4 | 78.0* | 88.1
O=C(c1ccc(-n2cnnn2)cc1)N1CCOCC1 | -21.6 | -20.6 | -14.2 | / | 100.0
CC1CCN(C(=O)CSc2ccc3nnc(-c4ccccc4)n3n2)CC1 | / | 14.3 | -13.3 | -7.3 | /
CC(C)CC(=O)OCc1cn(-c2ccccc2)nn1 | -15.2 | / | / | / | /
CC1CC(C)CN(S(=O)(=O)c2ccc(C(=O)NCCCn3ccnc3)cc2)C1 (stereo not drawn) | / | 9.1 | -8.0 | 100.7* | /
CCCCN(CCCC)S(=O)(=O)c1ccc(C(=O)Nc2nnc(COC)o2)cc1 | / | 10.1 | -0.2 | 17.5 | 56.5
Cc1cccc(N2C(=O)CC(Sc3nnc(C)s3)C2=O)c1 (stereo not drawn) | -66.8 | / | / | / | /
COc1cccc(NC(=O)N2CCN(Cc3nc4ccccc4c(=O)[nH]3)CC2)c1 | / | 4.6 | -11.3 | / | 81.3
COc1cccc(-c2nnc(Nc3nc4c(F)cccc4s3)o2)c1 | / | 8.8 | 28.0 | 7.8 | 93.3
O=C(C1CCN(S(=O)(=O)c2cccc3cccnc23)CC1)N1CCN(c2ccccn2)CC1 | / | 13.0 | -7.9 | -0.2 | 91.4
CCCc1cc(NCCN2CCOCC2)n2c(nc3ccccc32)c1C#N | / | -23.0 | -0.1 | / | 104.9
O=C(Cn1nnc(-c2ccccc2)n1)OCc1ccccc1 | / | -1.4 | 72.1* | -0.4 | 99.8
COCc1cc(C)nc(Nc2ccc(C)c(C)c2)c1C#N | 2.3 | 12.6 | -4.5 | 0.5 | /
CC1CCN(CCCNC(=O)c2cc3sccc3n2C)CC1 | / | -4.0 | -16.1 | -2.1 | 42.0*
CCN=c1scc(-c2ccc3c(c2)NC(=O)CO3)n1N=C1CCCC1 | / | 24.6 | -8.0 | 36.3* | /
CC(=O)Nc1ccc(S(=O)(=O)N2CCCc3ccccc32)cc1 | -163.9 | 1.9 | -3.9 | 81.6* | 101.2
COc1cc(C(=O)N2CCN(c3cc(Cl)ccc3Cl)CC2)cc(OC)c1OC | / | -8.5 | -13.9 | 60.6* | /
COc1cc(C2C3=C(Nc4ncnn42)c2ccccc2CC3)cc(OC)c1OC (stereo not drawn) | -202.2 | 15.1 | 6.5 | 97.8* | /
Cc1cc(/C=N/n2cnnc2)c(C)n1-c1ccc(OCc2ccc(F)cc2)cc1 | / | 11.7 | -26.8 | 44.8* | 97.3
CCOC(=O)c1[nH]c(C)c(C(=O)Nc2ccccc2C)c1C | / | -5.2 | -13.5 | 78.6* | /
CCN(CC)c1ccc2cc(-c3nc4ccccc4n3C)c(=O)oc2c1 | i | 9.9 | -2.5 | 98.8* | /
COc1ccccc1N1CCN(C(=O)C2CC=CCC2C(=O)O)CC1 (stereo not drawn) | -32.0 | 3.8 | -1.7 | -1.7 | 87.9
Cc1noc(C)c1COC(=O)c1cccc(S(=O)(=O)N2CCCCCC2)c1 | / | -13.1 | -10.2 | 40.0* | /
Cc1cc(C(=O)O)c(CSCc2cc(C(=O)O)oc2C)o1 | -19.6 | / | / | / | /
COc1ccc(C2C3=C(Nc4ncnn42)c2ccccc2CCC3)cc1 (stereo not drawn) | 17.8 | 4.5 | 3.6 | / | 69.5
SMILES | Htt clearance | MKP-1 inh | Cdc25B inh | Jurkat viability | SK-BR-3 tox 24h
COc1cc(C(=O)N2CCN(c3cccc(C)c3C)CC2)cc(OC)c1OC | 58.7 | 7.2 | -0.6 | 93.5* | /
COc1cc(C(C(=O)NC(C)(C)C)N(Cc2ccc3c(c2)OCO3)C(=O)c2cnccn2)cc(OC)c1OC (stereo not drawn) | 13.7 | / | / | / | /
Cc1ccc(C2c3c(-c4ccccc4O)n[nH]c3C(=O)N2Cc2ccncc2)cc1 (stereo not drawn) | 2.1 | -6.2 | 4.4 | 86.5* | 90.5
COc1cc(SC)ccc1C(=O)Nc1ccon1 | 73.3* | -2.4 | -5.7 | 2.6 | 93.0
O=C(Nc1ccccc1)N1CCCc2ccccc21 | 82.7* | / | / | / | /
CCOC(=O)C(C)Sc1nc2c(cnn2-c2ccc(C)cc2)c(=O)[nH]1 (stereo not drawn) | / | 6.7 | 12.2 | 49.8* | /
CCCN1C(=O)c2ccccc2NC1c1ccc(OC)cc1O (stereo not drawn) | / | -5.9 | 4.4 | 36.4* | 67.4
CCCNc1nc2c(c(=O)n(C)c(=O)n2C)n1Cc1cccc(C)c1 | / | 3.2 | -7.2 | 59.1* | /
CCCCN(CC)S(=O)(=O)c1ccc(C(=O)Nc2nnc(-c3cccs3)o2)cc1 | / | -9.8 | -10.8 | 100.8* | 75.3
COc1ccc(Cl)cc1NC(=O)c1nc2nc(C)cc(C(F)F)n2n1 | / | 10.5 | -5.8 | 7.5 | /
CCOC(=O)c1[nH]c(C)c(C(=O)Nc2ccc(C)c(F)c2)c1C | / | 5.3 | -10.3 | 49.3* | /
COc1ccc(OCC(=O)Nc2ccc(S(=O)(=O)N3CCOCC3)cc2)cc1 | 87.0* | -8.3 | -10.6 | -0.7 | 132.8
CC1CCN(S(=O)(=O)c2cccc(C(=O)O)c2)CC1 | -146.5 | / | / | / | /
Cc1cc(NC(=O)COC(=O)c2ccc(S(=O)(=O)N3CCCc4ccccc43)cc2)no1 | i | 4.1 | 2.0 | 64.5* | /
O=C(COc1ccccc1)Nc1cccc(-c2nc3cc4ccccc4cc3[nH]2)c1 | -11.3 | / | / | / | /
CCOC(=O)c1oc2ccc(S(=O)(=O)Nc3ccc4c(c3)n(C)c(=O)n4C)cc2c1C | / | 39.2 | -2.0 | 44.0* | 96.2
O=C(Cn1nnc(-c2ccccc2)n1)OCc1csc(-c2ccccc2)n1 | / | 0.0 | 4.8 | -3.5 | 73.6
Cc1cc(C)n(C(=O)c2ccc(NC(=O)CC(C)C)cc2)n1 | 90.3* | 4.2 | -5.0 | 6.8 | 100.8
Cc1ccc(-c2noc(CCC(=O)N3CCCc4ccccc43)n2)cc1 | / | 7.4 | -4.0 | 0.4 | 68.2
COc1ccc(N2CCN(c3nc4c(c(=O)[nH]c(=O)n4C)n3CCCc3ccccc3)CC2)cc1 | / | -13.7 | 4.8 | / | 97.9
CCOC(=O)c1ccc(NCc2ccc3c(c2)OCO3)cc1 | / | -6.0 | -11.5 | 4.5 | 43.1*
COc1ccc(OC)c(NC(=O)CN(c2ccc(C)cc2)S(=O)(=O)c2c(C)noc2C)c1 | / | 9.7 | -12.9 | 1.0 | 58.4
COC(=O)C(Cc1cnc[nH]1)NC(=O)C1CCC(=O)N1 (stereo not drawn) | -20.1 | -8.1 | -9.7 | -5.7 | 103.8
COc1ccc(N2CCn3c2nc2c3c(=O)n(CCCc3ccccc3)c(=O)n2C)c(OC)c1 | / | 26.3 | -17.6 | 49.8* | /
NC(=O)C1(N2CCCCC2)CCN(C(=O)c2ccc(-n3cnnn3)cc2)CC1 | 20.6 | 8.1 | -4.3 | -6.2 | 42.0*
SMILES | Htt clearance | MKP-1 inh | Cdc25B inh | Jurkat viability | SK-BR-3 tox 24h
COc1ccc(-c2nnc(NC(=O)C(C)C)o2)cc1 | / | 14.9 | 6.9 | -2.0 | /
CCCCN(C)S(=O)(=O)c1ccc(C(=O)Nc2nnc(CSC)o2)cc1 | / | -5.7 | -0.6 | 52.9* | 43.4*
COc1ccccc1N=c1scc(-c2ccc3c(c2)NC(=O)CO3)n1CC1CCCO1 (stereo not drawn) | / | 37.9 | -10.7 | 5.5 | /
O=C(NCc1ccccc1)c1c[nH]c2ccc(S(=O)(=O)Nc3ccc4c(c3)OCCO4)cc2c1=O | -5.8 | 40.3 | 32.1 | 7.4 | /
CCOc1ccc(N2C(=O)CC(NCc3ccc(F)cc3)C2=O)cc1 (stereo not drawn) | 53.0 | -6.2 | -3.8 | 1.5 | 87.7
CCOC(=O)c1nc(S(C)(=O)=O)ncc1N1CCOCC1 | 20.5 | -1.1 | -8.4 | -6.4 | /
CCOC(=O)c1c(C)n(OCc2ccccc2)c2ccc3c(no[n+]3[O-])c12 | / | -0.6 | -8.2 | 1.6 | 99.2
CC(C)CN(CC(C)C)S(=O)(=O)N1CCC(C(=O)NCCc2ccc(Cl)cc2)CC1 | -18.8 | / | / | / | /
CCC(Cc1ccccc1)NC(=O)CSc1ccsc1[N+](=O)[O-] (stereo not drawn) | -18.9 | / | / | / | /
Cc1noc(C)c1CSc1nc2[nH]ncc2c(=O)n1-c1ccccc1 | / | -0.7 | -9.9 | 83.3* | 85.4
